Assay results from the supplement of paper PMC11732987, “Enantioselective OTUD7B fragment discovery through chemoproteomics screening and high-throughput optimisation” (Communications Chemistry, 2025).

Legend:
Experiment in all cases: log2 ratio of Biotin-Ahx-Ub-VS probe labelling (fragment/DMSO); higher = less target engagement (more negative = stronger competition), active = hit call of the paper (q ≤ 0.05, log2 ratio ≤ -1)
Details in all cases: compound concentration: 200 uM; treatment time: 3 h
USP16 = USP16 (UniProt Q9Y5T5)
Chain of USP16 (Q9Y5T5 whole entry, looked up, the tested form may be a part): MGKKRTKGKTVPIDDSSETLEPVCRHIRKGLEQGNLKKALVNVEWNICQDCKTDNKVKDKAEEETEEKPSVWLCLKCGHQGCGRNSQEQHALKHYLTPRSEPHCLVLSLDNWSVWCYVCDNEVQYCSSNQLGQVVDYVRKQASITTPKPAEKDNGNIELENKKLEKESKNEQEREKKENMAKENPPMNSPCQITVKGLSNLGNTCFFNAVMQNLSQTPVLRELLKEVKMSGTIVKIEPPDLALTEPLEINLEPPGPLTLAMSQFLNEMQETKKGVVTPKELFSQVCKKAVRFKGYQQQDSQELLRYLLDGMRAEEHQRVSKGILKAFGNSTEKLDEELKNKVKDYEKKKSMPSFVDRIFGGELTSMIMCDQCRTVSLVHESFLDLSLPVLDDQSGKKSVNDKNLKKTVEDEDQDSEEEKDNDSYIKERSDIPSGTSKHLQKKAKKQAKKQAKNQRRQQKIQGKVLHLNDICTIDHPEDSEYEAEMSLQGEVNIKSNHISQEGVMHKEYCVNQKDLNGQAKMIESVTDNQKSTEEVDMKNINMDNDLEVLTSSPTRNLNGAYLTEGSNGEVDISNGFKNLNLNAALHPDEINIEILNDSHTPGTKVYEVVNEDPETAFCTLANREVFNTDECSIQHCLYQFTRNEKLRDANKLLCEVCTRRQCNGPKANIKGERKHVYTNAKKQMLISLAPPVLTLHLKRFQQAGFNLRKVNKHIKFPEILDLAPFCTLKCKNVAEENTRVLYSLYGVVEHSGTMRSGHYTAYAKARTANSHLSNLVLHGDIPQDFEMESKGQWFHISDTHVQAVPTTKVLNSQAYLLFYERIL
How it was run: (§1)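 Global-median-normalised Spectronaut label-free quantities were compared by unpaired t-test, and values are average log2 ratios of fragment over vehicle. Only proteins with ≥2 unique peptides were used. HEK293T lysate (495 µg per sample) was treated in triplicate with fragment at 200 µM or vehicle for 3 h and then with Biotin-Ahx-Ub-VS at 0.5 µM final for 1 h. Labelled DUBs were then NeutrAvidin-enriched, digested with LysC and trypsin, and run by diaPASEF LC-MS/MS.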

USP19 = target: T1, USP19 (UniProt O94966)
T1 sequence (whole entry): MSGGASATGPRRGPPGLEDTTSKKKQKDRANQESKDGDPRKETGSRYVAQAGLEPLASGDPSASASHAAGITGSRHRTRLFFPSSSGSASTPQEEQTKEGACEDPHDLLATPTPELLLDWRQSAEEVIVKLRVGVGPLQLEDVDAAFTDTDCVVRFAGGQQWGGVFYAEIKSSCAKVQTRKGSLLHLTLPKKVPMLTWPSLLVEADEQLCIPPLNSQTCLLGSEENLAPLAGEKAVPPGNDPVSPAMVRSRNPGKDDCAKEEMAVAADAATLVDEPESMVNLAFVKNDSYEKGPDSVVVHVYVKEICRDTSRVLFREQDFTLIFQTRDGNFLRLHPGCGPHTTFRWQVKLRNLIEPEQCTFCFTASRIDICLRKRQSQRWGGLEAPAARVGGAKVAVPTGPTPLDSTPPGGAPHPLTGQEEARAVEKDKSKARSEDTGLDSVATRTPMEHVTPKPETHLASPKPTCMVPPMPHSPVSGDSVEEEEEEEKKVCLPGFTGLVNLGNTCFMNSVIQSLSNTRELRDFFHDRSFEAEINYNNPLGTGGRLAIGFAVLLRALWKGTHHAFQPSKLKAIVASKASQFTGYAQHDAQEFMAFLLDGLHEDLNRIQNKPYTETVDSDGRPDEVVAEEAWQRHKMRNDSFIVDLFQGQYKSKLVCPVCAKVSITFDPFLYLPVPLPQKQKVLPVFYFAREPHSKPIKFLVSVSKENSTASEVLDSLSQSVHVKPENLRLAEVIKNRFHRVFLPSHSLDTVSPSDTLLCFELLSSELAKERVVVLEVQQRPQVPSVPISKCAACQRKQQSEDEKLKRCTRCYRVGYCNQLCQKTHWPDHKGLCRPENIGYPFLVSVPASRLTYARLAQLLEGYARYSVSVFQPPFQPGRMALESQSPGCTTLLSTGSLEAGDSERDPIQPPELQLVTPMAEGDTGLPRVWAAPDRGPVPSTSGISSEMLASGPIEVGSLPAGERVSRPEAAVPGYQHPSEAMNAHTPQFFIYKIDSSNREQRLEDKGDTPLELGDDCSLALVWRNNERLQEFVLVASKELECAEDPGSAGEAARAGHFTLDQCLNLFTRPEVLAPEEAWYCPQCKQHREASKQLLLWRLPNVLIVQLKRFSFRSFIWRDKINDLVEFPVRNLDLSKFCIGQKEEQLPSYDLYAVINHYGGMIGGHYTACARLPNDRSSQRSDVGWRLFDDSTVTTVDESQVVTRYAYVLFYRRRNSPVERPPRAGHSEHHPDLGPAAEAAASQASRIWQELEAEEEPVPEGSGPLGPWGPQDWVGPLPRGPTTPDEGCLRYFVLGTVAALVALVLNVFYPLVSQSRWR
How it was run: as §1

USP24 = USP24 (UniProt Q9UPU5)
Chain of USP24 (Q9UPU5 whole entry): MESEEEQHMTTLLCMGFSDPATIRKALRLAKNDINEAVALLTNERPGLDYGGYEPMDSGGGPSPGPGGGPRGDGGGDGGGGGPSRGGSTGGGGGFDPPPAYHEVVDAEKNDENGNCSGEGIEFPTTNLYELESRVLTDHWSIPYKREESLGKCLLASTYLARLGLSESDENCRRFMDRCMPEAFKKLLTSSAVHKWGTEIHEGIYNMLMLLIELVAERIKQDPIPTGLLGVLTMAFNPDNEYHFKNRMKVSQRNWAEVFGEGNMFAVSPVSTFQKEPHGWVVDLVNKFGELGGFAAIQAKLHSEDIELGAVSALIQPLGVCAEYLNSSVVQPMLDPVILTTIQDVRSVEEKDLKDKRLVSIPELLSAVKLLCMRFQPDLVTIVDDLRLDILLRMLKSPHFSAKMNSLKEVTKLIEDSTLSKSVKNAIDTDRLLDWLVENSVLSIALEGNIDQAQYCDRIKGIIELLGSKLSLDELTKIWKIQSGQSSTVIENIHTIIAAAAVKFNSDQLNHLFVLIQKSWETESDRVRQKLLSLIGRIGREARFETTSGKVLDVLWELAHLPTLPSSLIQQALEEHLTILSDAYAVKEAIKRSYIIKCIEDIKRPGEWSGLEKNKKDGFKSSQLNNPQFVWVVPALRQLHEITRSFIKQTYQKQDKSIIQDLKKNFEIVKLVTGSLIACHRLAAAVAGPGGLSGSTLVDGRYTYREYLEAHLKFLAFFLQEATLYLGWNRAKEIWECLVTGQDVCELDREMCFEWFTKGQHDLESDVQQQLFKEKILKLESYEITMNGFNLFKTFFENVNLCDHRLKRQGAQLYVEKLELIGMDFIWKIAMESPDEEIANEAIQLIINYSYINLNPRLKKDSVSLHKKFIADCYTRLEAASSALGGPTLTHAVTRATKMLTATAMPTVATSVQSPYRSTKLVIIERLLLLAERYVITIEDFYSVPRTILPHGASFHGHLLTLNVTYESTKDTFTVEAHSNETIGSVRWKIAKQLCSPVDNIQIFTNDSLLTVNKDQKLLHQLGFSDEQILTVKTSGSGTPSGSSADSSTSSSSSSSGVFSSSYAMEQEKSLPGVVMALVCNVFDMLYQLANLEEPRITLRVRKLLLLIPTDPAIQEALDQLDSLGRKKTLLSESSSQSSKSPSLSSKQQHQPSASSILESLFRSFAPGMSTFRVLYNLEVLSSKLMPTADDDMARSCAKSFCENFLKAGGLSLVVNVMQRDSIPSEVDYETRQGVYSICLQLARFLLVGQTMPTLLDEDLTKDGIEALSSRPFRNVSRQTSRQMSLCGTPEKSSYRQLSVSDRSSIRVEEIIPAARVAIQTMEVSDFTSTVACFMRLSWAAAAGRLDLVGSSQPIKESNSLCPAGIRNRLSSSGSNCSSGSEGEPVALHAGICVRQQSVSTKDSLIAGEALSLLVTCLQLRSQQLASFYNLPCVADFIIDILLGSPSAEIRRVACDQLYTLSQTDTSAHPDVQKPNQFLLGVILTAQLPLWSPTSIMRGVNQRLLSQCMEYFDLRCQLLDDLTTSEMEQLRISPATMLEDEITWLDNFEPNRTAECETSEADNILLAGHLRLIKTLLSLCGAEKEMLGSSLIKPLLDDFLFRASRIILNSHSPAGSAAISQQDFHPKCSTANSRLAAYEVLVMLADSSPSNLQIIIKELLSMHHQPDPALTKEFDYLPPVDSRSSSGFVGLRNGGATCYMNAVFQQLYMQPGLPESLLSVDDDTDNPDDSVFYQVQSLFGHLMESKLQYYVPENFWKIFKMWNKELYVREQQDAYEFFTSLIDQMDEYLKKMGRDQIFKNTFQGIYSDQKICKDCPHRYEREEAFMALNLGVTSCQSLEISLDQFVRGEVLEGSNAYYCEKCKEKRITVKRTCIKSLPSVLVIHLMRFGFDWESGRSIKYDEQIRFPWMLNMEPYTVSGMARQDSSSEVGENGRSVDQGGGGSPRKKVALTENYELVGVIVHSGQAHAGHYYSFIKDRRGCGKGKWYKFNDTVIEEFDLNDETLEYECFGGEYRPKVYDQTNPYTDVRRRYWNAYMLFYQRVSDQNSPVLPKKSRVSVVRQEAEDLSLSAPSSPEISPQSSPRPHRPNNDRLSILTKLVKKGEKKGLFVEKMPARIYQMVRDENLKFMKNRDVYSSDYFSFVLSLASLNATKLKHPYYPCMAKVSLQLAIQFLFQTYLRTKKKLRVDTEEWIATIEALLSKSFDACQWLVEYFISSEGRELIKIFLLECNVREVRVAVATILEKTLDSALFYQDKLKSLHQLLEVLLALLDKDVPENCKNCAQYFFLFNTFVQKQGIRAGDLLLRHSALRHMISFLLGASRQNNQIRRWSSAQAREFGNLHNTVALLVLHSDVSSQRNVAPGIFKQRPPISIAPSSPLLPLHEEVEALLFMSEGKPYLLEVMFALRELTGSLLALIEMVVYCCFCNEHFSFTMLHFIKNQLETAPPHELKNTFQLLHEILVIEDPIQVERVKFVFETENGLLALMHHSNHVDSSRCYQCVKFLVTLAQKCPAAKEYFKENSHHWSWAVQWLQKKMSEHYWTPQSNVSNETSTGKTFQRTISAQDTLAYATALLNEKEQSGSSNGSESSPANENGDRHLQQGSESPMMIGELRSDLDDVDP
How it was run: as §1

USP25 = target: T2, USP25 (UniProt Q9UHP3)
T2 sequence (whole entry): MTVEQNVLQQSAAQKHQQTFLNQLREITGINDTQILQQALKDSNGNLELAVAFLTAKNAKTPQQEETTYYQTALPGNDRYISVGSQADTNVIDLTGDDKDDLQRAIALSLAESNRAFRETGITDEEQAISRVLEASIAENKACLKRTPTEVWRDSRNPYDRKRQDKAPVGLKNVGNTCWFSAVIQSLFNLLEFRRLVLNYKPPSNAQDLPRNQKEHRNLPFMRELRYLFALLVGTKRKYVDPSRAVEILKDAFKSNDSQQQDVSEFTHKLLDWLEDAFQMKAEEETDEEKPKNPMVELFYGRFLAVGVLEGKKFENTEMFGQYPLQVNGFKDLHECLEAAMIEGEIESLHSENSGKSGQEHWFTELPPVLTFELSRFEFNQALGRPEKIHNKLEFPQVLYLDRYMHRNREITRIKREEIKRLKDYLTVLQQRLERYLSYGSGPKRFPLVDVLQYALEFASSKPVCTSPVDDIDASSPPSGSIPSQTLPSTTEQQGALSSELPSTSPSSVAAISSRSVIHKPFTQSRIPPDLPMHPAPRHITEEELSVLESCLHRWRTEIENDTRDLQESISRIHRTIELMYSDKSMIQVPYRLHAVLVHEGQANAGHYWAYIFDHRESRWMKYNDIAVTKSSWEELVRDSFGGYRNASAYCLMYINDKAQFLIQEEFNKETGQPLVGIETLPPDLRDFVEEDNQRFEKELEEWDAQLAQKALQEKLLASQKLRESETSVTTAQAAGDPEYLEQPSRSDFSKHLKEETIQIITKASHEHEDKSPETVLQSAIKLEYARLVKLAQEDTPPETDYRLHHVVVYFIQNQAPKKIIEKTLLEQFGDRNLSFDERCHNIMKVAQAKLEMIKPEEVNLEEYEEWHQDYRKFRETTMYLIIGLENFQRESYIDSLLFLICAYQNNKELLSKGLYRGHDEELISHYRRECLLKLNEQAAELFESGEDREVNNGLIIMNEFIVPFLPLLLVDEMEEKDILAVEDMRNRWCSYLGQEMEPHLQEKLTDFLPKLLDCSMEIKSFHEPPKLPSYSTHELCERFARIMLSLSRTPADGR
How it was run: as §1

USP28 = target: T3, USP28 (UniProt Q96RU2)
T3 sequence (whole entry): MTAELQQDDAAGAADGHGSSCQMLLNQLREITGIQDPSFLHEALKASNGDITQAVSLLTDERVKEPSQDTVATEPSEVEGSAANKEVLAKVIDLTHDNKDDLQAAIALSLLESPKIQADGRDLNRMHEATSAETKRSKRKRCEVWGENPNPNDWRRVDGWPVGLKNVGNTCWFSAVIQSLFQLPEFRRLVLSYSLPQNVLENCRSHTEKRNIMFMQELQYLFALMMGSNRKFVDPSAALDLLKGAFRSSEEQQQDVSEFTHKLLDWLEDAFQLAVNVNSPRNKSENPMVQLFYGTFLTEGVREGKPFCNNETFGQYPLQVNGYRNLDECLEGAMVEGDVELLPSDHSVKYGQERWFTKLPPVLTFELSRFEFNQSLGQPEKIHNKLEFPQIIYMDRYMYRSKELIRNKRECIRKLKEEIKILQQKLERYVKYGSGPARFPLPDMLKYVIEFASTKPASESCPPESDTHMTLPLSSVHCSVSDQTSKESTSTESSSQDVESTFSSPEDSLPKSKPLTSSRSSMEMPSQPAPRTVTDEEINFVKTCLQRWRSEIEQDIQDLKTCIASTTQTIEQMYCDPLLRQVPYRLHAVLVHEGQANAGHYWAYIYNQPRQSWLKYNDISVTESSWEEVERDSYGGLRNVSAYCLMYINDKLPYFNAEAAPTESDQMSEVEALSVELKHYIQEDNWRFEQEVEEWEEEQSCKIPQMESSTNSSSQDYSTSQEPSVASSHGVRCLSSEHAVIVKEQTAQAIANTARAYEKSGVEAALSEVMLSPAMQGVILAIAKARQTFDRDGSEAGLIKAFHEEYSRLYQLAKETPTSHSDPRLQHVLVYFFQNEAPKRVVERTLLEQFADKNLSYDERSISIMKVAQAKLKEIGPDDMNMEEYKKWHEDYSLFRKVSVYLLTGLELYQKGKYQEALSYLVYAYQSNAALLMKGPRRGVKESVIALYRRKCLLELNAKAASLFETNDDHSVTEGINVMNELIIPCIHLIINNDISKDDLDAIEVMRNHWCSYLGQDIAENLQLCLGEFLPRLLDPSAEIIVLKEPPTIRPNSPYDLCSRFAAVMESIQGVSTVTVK
How it was run: as §1

Measured: log2 ratio of Biotin-Ahx-Ub-VS probe labelling

CN(Cc1nc2ccccc2[nH]1)C(=O)CCl.Cl
inactive: USP16 -0.572 | USP19 -0.0932 | USP24 -0.721 | USP25 0.0889 | USP28 -0.218
